Screens (PubChem)
Mtb hypoxia inh – reduces hypoxia-regulated biosensor signal in M. tuberculosis | M. tuberculosis hypoxia-regulated fluorescent reporter, fluorescence | fluorescence inhibition, % (test concentration not listed) | 0.1% of 300,000 active; in the data active means fluorescence inhibition mostly above about 23%, no sharp cut-off; inactive means mostly below about 17%
RN4220 kill – kills Staphylococcus aureus RN4220; 0.33% of 330,000 active; AID 1259311; S. aureus RN4220 growth, OD600, 16 h; inhibition, % (concentration not given with the values); in the data active means inhibition above about 85%
PriA SSB inh – K. pneumoniae PriA-SSBct interaction inhibition; AlphaScreen SSBct-PriA binding, biotinylated peptide; 0.6% of 430,000 active; inhibition, % at 33 µM; in the data active means inhibition mostly above about 37%, no sharp cut-off; inactive means mostly below about 20%
Sa ugtP lethal – growth inhibition of S. aureus ugtP deletion strain. S. aureus RN4220 ugtP deletion, OD600 growth, 16 h. growth inhibition, % (no concentration beside the values). 0.54% of 330,000 active. AID 1259309; in the data active means growth inhibition above about 68%
Hits are given with their value; – = inactive; · = not tested or not shown; ! = not active in a repeat. Shown are actives, neighbours in structure and some others; about 1.1% of the full set was active somewhere.

SMILES | Mtb hypoxia inh | RN4220 kill | PriA SSB inh | Sa ugtP lethal
CN(c1ccc(O)cc1)S(=O)(=O)c1ccc2ccccc2c1 | – | – | – | –
CCCCCCCCCCCCCCSCc1ccc(O)c2ncccc12 | · | · | – | ·
O=C(Cc1cc(=O)[nH]c(SCc2ccccc2)n1)NC1CCCCC1 | · | · | – | ·
Cc1cn2c(=O)c(C(=O)Nc3cccc(Cl)c3Cl)cnc2s1 | · | · | – | ·
COc1cc(OC)cc(C(=O)Nc2ccc3c(c2)C(=O)NCCO3)c1 | · | · | – | ·
CC(=O)Nc1ccc(NC(=O)CSc2nccn2Cc2ccc(Cl)cc2)cc1 | – | – | – | –
CC(=O)OCCN(C)c1cc(SC(C)C)c2nonc2c1[N+](=O)[O-] | – | – | – | –
CCc1ccc2[nH]c3nc(SCC(=O)NNC(=O)c4ccc(C(C)(C)C)cc4)nnc3c2c1 | – | – | – | 85.1
CCOC(=O)C(Nc1ccc2ccccc2c1)C(=O)OCC | – | – | 58 | –
O=C(CSc1n[nH]c(=O)[nH]c1=O)NN=Cc1ccccc1 | · | · | – | ·
COc1ccc(OC)c(-c2cc(C(=O)NCC#CCOc3ccc4c(c3)OCO4)n(C)n2)c1 | · | · | 53 | ·
O=C(O)CCNc1cc(N2CCN(C(=O)c3ccco3)CC2)c2noc3c2c1C(=O)c1ccccc1-3 | · | · | 54 | ·
Cc1ccc(S(=O)(=O)N2C(c3ccc(Cl)c(Cl)c3)CC=C(C(=O)O)C2c2cccc(Cl)c2)cc1 (configuration not stated) | – | 88.0 | · | 100.1
CCCOc1ccc(CCC(=O)N2CCC(n3ccnn3)CC2)cc1 | · | · | – | ·
COc1ccccc1-n1cnc2cc(NCc3ccccc3O)ccc21 | – | – | – | –
CC(=O)Nc1c([N+](=O)[O-])cc(N(C(C)=O)S(=O)(=O)c2ccccc2)c2ccccc12 | · | · | – | ·
COc1ccc(CCNc2oc(COc3ccc(Br)cc3)nc2C#N)cc1OC | · | – | – | –
Cc1cccc(-n2ccnc2SCC(=O)Nc2ccc3c(c2)OCCO3)c1C | · | · | 49 | ·
CCN(CCNC(=O)C1CCCN(Cc2nc(-c3ccc(OC)cc3)oc2C)C1)c1ccccc1 (configuration not stated) | – | – | 48 | –
Fc1ccc(NC(=S)NN=Cc2ccccc2Cl)cc1 | – | – | – | 86.3
O=S(=O)(O)c1ccc(O)c2ncccc12 | · | · | 99 | ·
Clc1ccc(Nc2ccnc3cc(Cl)ccc23)cc1 | · | · | – | ·
COc1ccc(C=Nc2c(-c3ccc(OC)cc3)nc3n2CCS3)cc1 | – | – | 55.9 | –
Cc1ccc(C=NNc2nc(C(C)(C)C)cs2)o1 | – | – | – | –
O=S(=O)(c1cccc(F)c1)N1CCN(c2ncnc3scc(-c4ccc(F)cc4)c23)CC1 | – | 97.0 | – | 98.9
SMILES | Mtb hypoxia inh | RN4220 kill | PriA SSB inh | Sa ugtP lethal
CCc1ccc(OCCOCC(O)CN2CCN(C)CC2)cc1 (configuration not stated) | · | · | – | ·
O=C(Nc1nnc(C2CCC2)s1)c1ccccn1 | · | · | 101.8 | ·
COc1ccccc1N1CCN(c2cc(N3CCCC3)nc(C)n2)CC1 | · | – | – | –
O=C(O)CCN1C(=O)/C(=C/c2cn(-c3ccccc3)nc2-c2cccs2)SC1=S | – | – | – | 93.3
O=C(Nc1nc(-c2ccccn2)cs1)c1cc(Cl)ccc1Cl | · | · | 86 | ·
CN(Cc1c(F)cccc1Cl)C(=O)c1ccc(COc2ccccc2)cc1 | – | 97 | – | 100
Cc1cc(N2CCN(c3ccc(C(F)(F)F)cc3[N+](=O)[O-])CC2)c2ccccc2n1 | – | – | 45.9 | –
CCCCCc1nc2c(c(=O)c3ccccc3n2C)c(=O)n1C1CCCCCC1 | – | 98.9 | – | 100.2
CCOc1ccccc1NC(=O)CCc1csc(NS(=O)(=O)c2ccccc2)n1 | · | · | – | ·
O=C(NNC(=S)Nc1ccc(Cl)c(Cl)c1)c1ccccn1 | – | – | 92 | –
O=C(CCNc1ccc(Cc2ccncc2)cc1)c1ccc([N+](=O)[O-])cc1 | – | – | 46.9 | –
O=S(=O)(c1cccs1)N1CN(Cc2ccco2)c2nc3ccccc3nc21 | – | – | – | –
O=C(Nc1nnc(C2CCCCC2)s1)c1ccccn1 | · | · | 70.5 | ·
Nc1ccc(N=Nc2ccccc2O)c(N)c1 | – | – | 68 | –
Cc1cc([N+](=O)[O-])cc([N+](=O)[O-])c1NCC(C)C | – | – | 44 | –
CCOc1cccc2sc(N(CCN3CCOCC3)C(=O)c3ccc4ncsc4c3)nc12 | · | · | – | ·
c1ccc(C2Nc3ccccc3-c3nc4ccccc4n32)nc1 (configuration not stated) | · | – | 61.1 | –
CN(C)S(=O)(=O)c1ccc(C(=O)OCC(=O)Nc2ccc3c(c2)OCO3)cc1 | 21.5 | – | – | –
CCN1/C(=C/c2ccc3cccc(C)c3[n+]2CC)Sc2ccccc21 | · | 100 | – | 100
Oc1[nH]c2ccc(Br)cc2c1N=NC(=S)N1CCOCC1 | 39 | – | – | –
COc1ccc(Nc2ccnc3ccccc23)cc1 | · | – | – | –
O=c1ccc(-c2ccc(F)cc2)nn1CCCNS(=O)(=O)/C=C/c1ccccc1 | · | · | – | ·
O=C(NC(=S)Nc1nc2c(s1)CSc1ccccc1-2)c1ccccc1 | – | – | – | 84
Cc1cc(N2CCCCC2)nc(-c2ccc(Br)cc2)n1 | – | – | – | 86.5
Oc1cccc(-c2nc3ccc4ccccc4c3c3c2CCC3)c1 | – | – | – | 100
SMILES | Mtb hypoxia inh | RN4220 kill | PriA SSB inh | Sa ugtP lethal
O=c1cc(-c2ccccn2)nc(-c2ccccn2)[nH]1 | · | · | 152.5 | ·
CCOC(=O)c1cccc2c1-c1ccccc1C2=NO | – | – | – | 87.9
O=C(O)c1ccc(N2CCc3ccccc32)c([N+](=O)[O-])c1 | – | – | – | –
O=C(NCc1ccccc1Cl)C(=O)Nc1cccc(N2CCCC2=O)c1 | · | · | – | ·
CC(C)C[C@H](C)N1Cc2ccccc2OCC1=O | · | · | – | ·
CCN(CC)CCN(C(=O)CCS(=O)(=O)c1ccccc1)c1nc2cc3c(cc2s1)OCO3 | – | – | – | –
CCOc1ccc(NS(=O)(=O)c2ccc(C(=O)N(C)CC(=O)Nc3ccc(OC)cc3)cc2)cc1 | – | – | – | –
Cc1ccc(N)c(C)c1 | – | – | – | –
Cc1ccc(S(=O)(=O)N2CCN(c3ncnc4scc(-c5ccccc5)c34)CC2)cc1 | – | 91.0 | – | –
COc1ccc(C)cc1NC(=O)CSc1ccccn1 | · | · | 56.0 | ·
CCn1nccc1C(=O)Nc1nnc(-c2ccco2)o1 | · | · | – | ·
CCc1ccc(S(=O)(=O)NCCn2nc(-n3ccc4ccccc43)ccc2=O)s1 | · | · | – | ·
CCCN1CCCc2cc(CCNS(=O)(=O)c3ccc(C)cc3)ccc21 | · | · | – | ·
O=C(NC(=S)NNC(=O)c1cnccn1)c1ccc(F)cc1 | – | – | 42.0 | –
CN(Cc1c(F)cccc1Cl)C(=O)c1cc2ccccc2o1 | – | – | – | –
CCCCCCCn1ccc(=N)cc1 | · | – | – | –
S=C(NCc1ccccn1)Nc1ccc(Cl)c(Cl)c1 | · | – | – | –
